The source of these data is ChEMBL document CHEMBL4513141, “CO-ADD screening of NIH (USA) - Clinical Collection” (2021).

SMILES strings stand for the structures. Screen size: about 23,000 compounds; about 30 (0.1%) showed an effect of 50% or more. The full list was thinned out, with strong results kept by preference. Results with a measured potency or affinity are listed apart.

The subject of the assay is Pseudomonas aeruginosa. As to conditions: Concentration 20 uM; ASSAY_TEST Inhibition of Bacterial Growth; detection method Absorption (OD600); MEDIA CAMHB; plate type 384well; NBS; CORNING #3640; time 18 hr.
`CN1C(C(=O)Nc2ccccn2)=C(O)c2ccccc2S1(=O)=O.O`: the Inhibition is listed as 7.03%.
The figure for `CCOC(=O)[C@H](CCc1ccccc1)N[C@@H](C)C(=O)N1[C@H](C(=O)O)C[C@@H]2CCC[C@@H]21` is 53.62%; for `Cl.Nc1c2c(nc3ccccc13)CCCC2` [TACRINE HYDROCHLORIDE] it is 19.73%.
On to `O=c1c(O[C@@H]2O[C@H](CO)[C@H](O)[C@H](O)[C@H]2O)c(-c2ccc(O)c(O)c2)oc2cc(O)cc(O)c12` [HYPEROSIDE], for which the Inhibition is given as 12.67%.
With `N[C@@H]1CONC1=O` [CYCLOSERINE], the Inhibition was 60.23%.
The value for `O=c1c(O[C@@H]2O[C@H](CO)[C@@H](O)[C@H](O)[C@H]2O)c(-c2ccc(O)c(O)c2)oc2cc(O)cc(O)c12` [ISOQUERCETIN] was 60.53%.
The figure for `Cc1cnc(NC(=O)C2=C(O)c3ccccc3S(=O)(=O)N2C)s1` [MELOXICAM] is 4.04%; for `C[C@@H]1O[C@@H](OC[C@H]2O[C@@H](Oc3c(-c4ccc(O)c(O)c4)oc4cc(O)cc(O)c4c3=O)[C@H](O)[C@@H](O)[C@@H]2O)[C@H](O)[C@H](O)[C@H]1O` [RUTIN] it is 17.85%.
In the case of `CCOC(=O)[C@@H](CCc1ccccc1)N[C@@H](C)C(=O)N1CCC[C@H]1C(=O)O.O=C(O)/C=C\C(=O)O`, the Inhibition turned out to be 1.23%.
Turning to `CCOC(=O)OC(C)OC1=C(C(=O)Nc2ccccn2)N(C)S(=O)(=O)c2ccccc21` (stereo unspecified) [AMPIROXICAM], the Inhibition worked out at 53.02%.
As to `CCOC(=O)[C@H](CCc1ccccc1)N[C@@H](C)C(=O)N1Cc2ccccc2C[C@H]1C(=O)O.Cl` [QUINAPRIL HYDROCHLORIDE], the Inhibition turned out to be 14.62%.
